PubChem BioAssay (NCI)
About 79,000 compounds went through this panel and 15% of them were active in at least one assay; those are over-represented in the sample as a whole. Values without a mark were called inactive. Active and inactive are the calls of the source. Cut-off read from the data, not from the text of the source: active = growth inhibition above about 70%; inactive = the rest.

Experiments:
[1] = NCI Yeast Anticancer Drug Screen. Data for the rad50 strain (AID 155);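 note: 0% = growth of vehicle-only cultures of the same strain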; conditions: S. cerevisiae rad50 strain growth inhibition, hits give high values
Method in brief: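 Cells are treated with compound, grown, and their growth is then scored against vehicle-only cultures of the same repair-deficient yeast strain.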

[2] = NCI Yeast Anticancer Drug Screen. Data for the mec2-1 strain (AID 157); conditions: S. cerevisiae mec2-1 strain, hits give high values
Method in brief: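 Mutant yeast (mec2-1) grown with compound; growth inhibition relative to vehicle control reported.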

[3] = NCI Yeast Anticancer Drug Screen. Data for the sgs1 mgt1 strain (AID 161);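 note: 0% = growth of cultures given vehicle only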; conditions: S. cerevisiae sgs1 mgt1 strain, hits give high values
Method in brief: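 Percent growth inhibition was derived by comparing compound-exposed mutant yeast with vehicle-exposed cultures. The strain carries alterations in DNA damage repair.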

[4] = NCI Yeast Anticancer Drug Screen. Data for the bub3 strain (AID 167); conditions: S. cerevisiae bub3 mutant strain, hits give high values
Method in brief: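 Part of a panel of yeast mutants defective in DNA damage repair or cell cycle regulation. Each strain is grown with compound, and inhibition is calculated relative to solvent-treated cultures.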

[5] = NCI Yeast Anticancer Drug Screen. Data for the mlh1 rad18 strain (AID 175); conditions: S. cerevisiae mlh1 rad18 strain growth inhibition, hits give high values
Method in brief: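 Genetically defined yeast (DNA repair-deficient) exposed to compounds; growth inhibition determined relative to vehicle.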

[6] = NCI Yeast Anticancer Drug Screen. Data for the cln2 rad14 strain (AID 165);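 note: 0% = growth equal to vehicle treated cultures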; conditions: S. cerevisiae cln2 rad14 strain, hits give high values
Method in brief: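 Readout is yeast growth inhibition versus vehicle-treated controls, using a strain with cln2 and rad14 alterations exposed to compound.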

[7] = at 5.0 µM (retest, dose inferred, filed as 0.5)
[8] = at 50.0 µM (retest, dose inferred, filed as 5.0)

Compound | growth inhibition [1, 7] | growth inhibition [1, 8] | growth inhibition ([1]; at 50.0 µM) | growth inhibition [2, 7] | growth inhibition [2, 8] | growth inhibition ([2]; at 50.0 µM) | growth inhibition [3, 7] | growth inhibition [3, 8] | growth inhibition ([3]; at 50.0 µM) | growth inhibition [4, 7] | growth inhibition [4, 8] | growth inhibition ([4]; at 50.0 µM) | growth inhibition [5, 7] | growth inhibition [5, 8] | growth inhibition ([5]; at 50.0 µM) | growth inhibition [6, 7] | growth inhibition [6, 8] | growth inhibition ([6]; at 50.0 µM)
C[n+]1ccccc1C[n+]1ccccc1 | 4% | 28% | 67.4% | 5% | 17% | 36.1% | 1% | 35% | 66.8% | 2% | 20% | 26.2% | 15% | 17% | 53.9% | – | – | –
CC1C(c2ccccc2)OCCN1C(=S)Nc1ccc(S(=O)(=O)N2CCCCC2)cc1 (stereo not drawn) | 46% | 86% (active) | 85.4% (active) | 46% | 84% (active) | 89.2% (active) | 65% | 97% (active) | 91.5% (active) | 73% (active) | 96% (active) | 90.1% (active) | 43% | 88% (active) | 86.4% (active) | – | – | –
C=CCO/N=C/c1cc(NC(=S)c2ccoc2C)ccc1Cl | 13% | 86% (active) | 83.9% (active) | 6% | 86% (active) | 85.5% (active) | 1% | 85% (active) | 83.2% (active) | -4% | 90% (active) | 80.4% (active) | 4% | 91% (active) | 76.7% (active) | – | – | –
CC1CC(C)(C)OB(OC(C)CC(C)(C)OB2OC(C)CC(C)(C)O2)O1 (stereo not drawn) | -4% | -35% | 9.6% | -1% | -39% | 15.7% | -4% | -35% | 22.6% | 1% | -33% | 17.7% | 0% | -34% | -32.9% | 2% | -43% | 83% (active)
CCC(C)C(N)C(=O)NC(CC(N)=O)C(=O)NC(CC(C)C)C(=O)NC(CCCCN)C(=O)NC(C)C(=O)NC(CC(C)C)C(=O)NC(C)C(=O)NC(C)C(=O)NC(CC(C)C)C(=O)NC(C)C(=O)NC(CCCCN)C(=O)NC(CCCCN)C(=O)NC(C(=O)NC(CC(C)C)C(N)=O)C(C)CC (stereo not drawn) | -2% | 99% (active) | 93.3% (active) | 6% | 100% (active) | 94.2% (active) | -3% | 99% (active) | 93.8% (active) | -6% | 99% (active) | 93.6% (active) | 0% | 99% (active) | 92.8% (active) | 4% | 98% (active) | 92% (active)
COc1cc(N(CCC#N)CCC#N)ccc1/C(N=Nc1ccc([N+](=O)[O-])cc1)=N/NC(=O)c1cc(Br)ccc1O | 6% | 27% | 63% | 14% | 42% | 44.6% | -6% | 35% | 40.6% | 8% | 48% | 51% | 15% | 37% | 46.1% | 10% | 11% | 55.1%
CCCCCC[C@@H](O)C/C=C\CCCCCCCC(=O)OCCOC | -4% | 2% | 24.9% | -3% | 26% | 5.4% | -6% | 24% | 4.2% | -5% | 86% (active) | 12.6% | 0% | 13% | 34.1% | – | – | –
NNc1ccc(Cl)cc1Cl | 79% (active) | 97% (active) | 98.4% (active) | 54% | 99% (active) | 99.4% (active) | 66% | 98% (active) | 50.6% | 85% (active) | 98% (active) | 98.8% (active) | 77% (active) | 98% (active) | 48.1% | 75% (active) | 99% (active) | 58.6%
CN(C)c1ccc(C(=C2C=CC(=[N+](C)C)C=C2)c2ccc(N(C)C)cc2)cc1 | 99% (active) | 90% (active) | 94.9% (active) | 99% (active) | 95% (active) | 95% (active) | 99% (active) | 95% (active) | 94.8% (active) | 99% (active) | 91% (active) | 94.8% (active) | 99% (active) | 90% (active) | 91.2% (active) | 99% (active) | 93% (active) | 87.2% (active)
O=[N+]([O-])c1ccc(C(Br)c2ccc([N+](=O)[O-])cc2)cc1 | 42% | 97% (active) | 99.8% (active) | 29% | 100% (active) | 99.8% (active) | 65% | 100% (active) | 99.8% (active) | 15% | 100% (active) | 99.7% (active) | 54% | 99% (active) | 99.7% (active) | 22% | 99% (active) | 99.7% (active)
CCC[CH2][Sn]([CH2]CCC)([CH2]CCC)[O]C(=O)C(OC(C)=O)c1ccccc1 (stereo not drawn) | 99% (active) | 99% (active) | 91.5% (active) | 99% (active) | 99% (active) | 92.2% (active) | 99% (active) | 99% (active) | 91.5% (active) | 99% (active) | 99% (active) | 90.2% (active) | 100% (active) | 100% (active) | 91% (active) | – | – | –
O=C(Nc1ccc(Cl)c(Cl)c1)Nc1ccccc1O | 5% | 50% | 46.2% | 6% | 35% | 39.9% | 0% | 31% | 48.8% | – | – | – | 1% | 54% | 76.2% (active) | 12% | 39% | 53.3%
c1csc(-c2[nH]nc3c2CCc2ccccc2-3)c1 | 19% | 97% (active) | 98.3% (active) | -13% | 97% (active) | 96.6% (active) | -2% | 98% (active) | 97.6% (active) | 18% | 98% (active) | 97.1% (active) | -3% | 97% (active) | 98.8% (active) | -6% | 96% (active) | 98.5% (active)
O=C(c1ccccc1)N(CCCl)C(=O)N(CCCl)C(=O)c1ccccc1 | 47% | 56% | 78% (active) | 68% | 52% | 48.9% | -7% | 68% | – | 23% | 64% | – | 31% | 36% | 68% | 45% | 56% | –
CCCOC1N(c2ccc(C)cc2)NC(=O)C1(C)C (stereo not drawn) | 86% (active) | 95% (active) | 83% (active) | 82% (active) | 94% (active) | 56.6% | 33% | 96% (active) | – | 49% | 93% (active) | – | 65% | 99% (active) | 68.1% | 50% | 95% (active) | –
COc1cccc(NC(=O)C(C#N)=C(SC)SC)c1 | 30% | 96% (active) | – | 25% | 92% (active) | – | 49% | 95% (active) | 91.2% (active) | – | – | – | 23% | 59% | 90% (active) | 34% | 41% | 43%
CC1=NN(c2ccccc2)C(=O)C1(Br)Br | 37% | 64% | 92.7% (active) | – | – | – | 23% | 99% (active) | – | 49% | 98% (active) | – | 32% | 58% | 93.3% (active) | 43% | 99% (active) | –
Cc1cc(C(=C2C=CC(=Nc3ccccc3)C=C2)c2ccc(Nc3ccccc3)cc2)ccc1N | 6% | 60% | 43.8% | 7% | 82% (active) | 88.4% (active) | – | – | – | 30% | 75% (active) | 83.3% (active) | 13% | 71% (active) | -23.6% | -8% | 69% | 25.5%
N#Cc1ccc(Br)cc1[N+](=O)[O-] | 45% | 64% | 91.2% (active) | – | – | – | 74% (active) | 100% (active) | – | 87% (active) | 100% (active) | – | 33% | 61% | 92% (active) | 90% (active) | 100% (active) | –
Cc1ccc(/C=N/Nc2cc(C)c3cccc(C)c3n2)s1 | 9% | 94% (active) | 89.3% (active) | -1% | 95% (active) | 92.6% (active) | – | – | – | 4% | 97% (active) | 90.8% (active) | 13% | 93% (active) | 90% (active) | 3% | 95% (active) | 90.3% (active)
NC(=Nc1nc(-c2ccccn2)cc2ccccc12)c1ccccn1 | 54% | 70% (active) | 77.2% (active) | – | – | – | 64% | 72% (active) | 69.2% | 73% (active) | 77% (active) | 71.3% (active) | 61% | 69% | 72.2% (active) | 60% | 71% (active) | 68.6%
Nc1c(N)c(Cl)c(Cl)c(Cl)c1Cl | 38% | 84% (active) | 87% (active) | 58% | 91% (active) | 91.6% (active) | 20% | 96% (active) | – | 32% | 98% (active) | – | 33% | 83% (active) | 87.3% (active) | 43% | 97% (active) | –
